Experimental data as given in article PMC5540273 (PLoS ONE, 2017).

What was measured:
Conditions in all cases: concentration: 1 μM, replicates: in singlicate; n = 1
PAK6 = test system: PAK6
PAK7 = test system: PAK7
PCTK1 = test system: T1, PCTK1
T1 construct: gene CDK16

PCTK2 = test system: T2, PCTK2
T2 construct: gene CDK17

PCTK3 = test system: T3, PCTK3
T3 construct: gene CDK18

PDGFRA = test system: PDGFRA
PDGFRB = test system: PDGFRB
PDPK1 = test system: PDPK1
PFTAIRE2 = test system: PFTAIRE2
PFTK1 = test system: T4, PFTK1
T4 construct: gene CDK14

PHKG1 = test system: PHKG1
PHKG2 = test system: PHKG2
PIK3C2B = test system: PIK3C2B
PIK3C2G = test system: PIK3C2G
PIK3CA = test system: PIK3CA
PIK3CB = test system: PIK3CB
PIK3CD = test system: PIK3CD
PIK3CG = test system: PIK3CG
PIK4CB = test system: T5, PIK4CB
T5 construct: gene PI4KB

PIKFYVE = test system: PIKFYVE
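Note: KINOMEscan kinase panel screen.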

SMILES | %Inh (PAK6) | %Inh (PAK7) | %Inh (PCTK1) | %Inh (PCTK2) | %Inh (PCTK3) | %Inh (PDGFRA) | %Inh (PDGFRB) | %Inh (PDPK1) | %Inh (PFTAIRE2) | %Inh (PFTK1) | %Inh (PHKG1) | %Inh (PHKG2) | %Inh (PIK3C2B) | %Inh (PIK3C2G) | %Inh (PIK3CA) | %Inh (PIK3CB) | %Inh (PIK3CD) | %Inh (PIK3CG) | %Inh (PIK4CB) | %Inh (PIKFYVE)
Cn1ccc2ncnc(Oc3ccc(NC(=O)Nc4ccccc4)cc3)c21 | 0% | 0% | 1% | 4% | 1% | 97.6% | 100% | 0% | 0% | 0% | 0% | 0% | 0% | 22% | 0% | 16% | 0% | 0% | 0% | 21%
Cc1cccc(-c2nc(-c3ccc(S(C)(=O)=O)cc3)sc2-c2ccnc(NCCc3ccccc3)c2)c1 | 5% | 5% | 15% | 3% | 0% | 89% | 100% | 17% | 5% | 0% | 0% | 9% | 0% | 18% | 1% | 11% | 26% | 17% | 0% | 0%
Clc1cc(Cl)cc(Nc2ccnc(Nc3cc(Cl)cc(Cl)c3)n2)c1 [GSK175726] | 9% | 10% | 0% | 19% | 0% | 14% | 21% | 19% | 2% | 0% | 0% | 0% | 6% | 0% | 5% | 40% | 38% | 3% | 0% | 1%
Cc1cccc(-c2nc(Nc3ccncc3)c3ccccc3n2)n1 [GW855857] | 3% | 0% | 0% | 10% | 0% | 0% | 3% | 24% | 0% | 0% | 47% | 3% | 0% | 0% | 0% | 0% | 0% | 0% | 0% | 57%
O=C(Nc1n[nH]c2nc(-c3nccs3)c(Br)cc12)C1CCCC1 [SB-742609] | 0% | 0% | 48% | 47% | 50% | 0% | 27% | 0% | 7% | 26% | 0% | 0% | 0% | 0% | 0% | 0% | 0% | 0% | 0% | 0%
COc1ccccc1-c1ccc2c(NC(=O)C3CC3)n[nH]c2n1 [SB-711239] | 54% | 4% | 1% | 0% | 27% | 0% | 0% | 13% | 9% | 2% | 1% | 0% | 0% | 45% | 0% | 25% | 23% | 0% | 0% | 17%
Cl.O=C(Nc1cccc(-c2nn3ncccc3c2-c2ccnc(Nc3cccnc3)n2)c1)c1c(F)cccc1F [GSK312879] | 0% | 10% | 1% | 0% | 0% | 0% | 77% | 28% | 22% | 9% | 8% | 18% | 0% | 0% | 0% | 0% | 0% | 0% | 11% | 52%
CN1C(=O)C(Nc2ccc(Cl)c(C(=O)O)c2)=C(c2ccc(Cl)cc2)C1=O [SB-404290] | 0% | 10% | 0% | 6% | 0% | 27% | 0% | 0% | 11% | 0% | 0% | 0% | 34% | 20% | 7% | 0% | 0% | 23% | 16% | 13%
COc1ccc(C2=C(Nc3cccc(C(=O)O)c3)C(=O)NC2=O)cc1 [SB-390765] | 0% | 0% | 1% | 8% | 0% | 30% | 0% | 21% | 24% | 6% | 0% | 0% | 23% | 21% | 0% | 40% | 16% | 27% | 22% | 0%
COc1ccccc1CNC(=O)c1cc(C(=O)c2ccccc2C)c[nH]1 [GSK364507] | 0% | 0% | 4% | 0% | 27% | 0% | 52% | 0% | 0% | 22% | 1% | 0% | 0% | 0% | 0% | 0% | 0% | 0% | 16% | 0%
CN(C)CCN(C)C(=O)c1cc(-c2ccncc2)c(-c2ccc(Cl)c(O)c2)o1.Cl.Cl [SB-710397] | 0% | 0% | 4% | 0% | 0% | 0% | 22% | 0% | 0% | 0% | 0% | 0% | 0% | 0% | 0% | 18% | 40% | 0% | 7% | 47%
O=c1cc(N2CCOCC2)nc2n(Cc3cccc(Cl)c3Cl)ccn12 [GSK2286295] | 0% | 22% | 6% | 15% | 13% | 0% | 37% | 0% | 23% | 2% | 0% | 19% | 22% | 0% | 20% | 98.7% | 89% | 50% | 0% | 0%
CCn1c(-c2ccccn2)nc2cnccc21 [SB-736398] | 0% | 0% | 3% | 0% | 17% | 0% | 0% | 97% | 0% | 16% | 0% | 0% | 0% | 0% | 0% | 18% | 5% | 0% | 0% | 32%
O=C(Nc1n[nH]c2cc(-c3cccc(F)c3F)ccc12)C1CC1 [SB-733894] | 0% | 1% | 0% | 8% | 5% | 23% | 51% | 19% | 0% | 0% | 3% | 25% | 17% | 15% | 0% | 0% | 0% | 19% | 8% | 100%
Nc1ncnc2[nH]c(-c3ccccc3)nc12 [AH5015] | 0% | 0% | 3% | 0% | 0% | 9% | 42% | 21% | 6% | 11% | 0% | 0% | 0% | 0% | 0% | 0% | 0% | 0% | 37% | 8%
COc1cccc(NC(=O)NC2CCN(c3ccnc(Nc4ccc(F)cc4)n3)C2)c1 (stereo not drawn) [GSK1379721] | 0% | 10% | 1% | 14% | 19% | 9% | 42% | 0% | 28% | 0% | 0% | 0% | 11% | 0% | 3% | 0% | 0% | 13% | 0% | 31%
COC(=O)c1c(-c2ccccc2)c2cc(C(=O)O)ccc2c(=O)n1Cc1ccccc1 | 16% | 0% | 8% | 0% | 0% | 65% | 99.4% | 14% | 0% | 0% | 0% | 24% | 3% | 0% | 0% | 13% | 0% | 7% | 0% | 2%
Cc1ccccc1-n1cnc2c(N)ncnc21 [SKF-97510] | 12% | 0% | 0% | 0% | 0% | 0% | 0% | 6% | 0% | 0% | 0% | 10% | 0% | 10% | 0% | 0% | 0% | 0% | 0% | 0%
CS(=O)(=O)c1ccc(-c2c(-c3ncn[nH]3)sc(N3CCOCC3)c2C#N)cc1 | 12% | 0% | 0% | 3% | 14% | 6% | 20% | 0% | 0% | 13% | 9% | 7% | 0% | 14% | 96.9% | 97.3% | 65% | 57% | 0% | 40%
CC1=C(C(=O)Nc2cc3cn[nH]c3cc2F)C(c2ccc(C(F)(F)F)cc2)CC(=O)N1 (stereo not drawn) [GSK429286] | 0% | 0% | 3% | 0% | 5% | 0% | 18% | 0% | 0% | 12% | 0% | 0% | 0% | 0% | 0% | 0% | 34% | 0% | 0% | 0%
COc1ccc2nc(-c3cccc(C)n3)nc(Nc3ccncc3)c2c1 [GSK204919] | 0% | 1% | 5% | 0% | 36% | 0% | 25% | 12% | 0% | 14% | 0% | 0% | 3% | 0% | 0% | 0% | 0% | 0% | 5% | 81%
